# The supplement of paper PMC10849652
# Targets with a hit are over-represented here; the source holds about 7,900 in all. About 0.6% of all pairs of compound and target were hits. Unmarked numbers belong to inactive results.
# Assays:
# Experiment in all cases: log2 fold change, soluble protein after heating vs DMSO (PISA); higher = thermal stabilisation; K562 cells, 10 uM, 30 min; active = over 0.2 and 3.5 SD of the protein, either way, in both replicates (recomputed)
# IRAK-1-4 Inhibitor I = compound: C1COCCN1CCN2C3=CC=CC=C3N=C2NC(=O)C4=CC(=CC=C4)[N+](=O)[O-] [IRAK-1-4 Inhibitor I]
# Procedure, shortened: (§1)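 Values are thermal stability changes relative to control samples and are taken from duplicates. They are stated as log2 fold changes. Before quantification by TMTpro 16plex LC-MS/MS with equalised channel sums, K562 cells at 2×10^6 cells/mL were treated with 10 μM compound for 30 min, heated in aliquots for 3 min across 48°C-58°C, pooled, extracted in PBS with 0.5% NP-40 at 4°C, and centrifuged at 21,000xg for 90 min to give the soluble supernatant.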
# ibrutinib = compound: C=CC(=O)N1CCC[C@@H](n2nc(-c3ccc(Oc4ccccc4)cc3)c3c(N)ncnc32)C1 [ibrutinib]
# Procedure, shortened: as §1
# [1] = compound: CC(=O)c1cnc2ccc(-c3cc(Cl)c(O)c(Cl)c3)nc2c1N[C@H]1CC[C@H](CN(C)C)CC1
# Procedure, shortened: as §1
# ralimetinib = compound: CC(C)(C)Cn1c(N)nc2ccc(-c3[nH]c(C(C)(C)C)nc3-c3ccc(F)cc3)nc21 [ralimetinib]
# Procedure, shortened: as §1
# [2] = compound: CC(C)(O)CC(=O)NCCn1ccc2ncnc(Nc3ccc(Oc4cccc(C(F)(F)F)c4)c(Cl)c3)c21
# Procedure, shortened: as §1
# [3] = compound: CC(C)C1=C2N=C(C=C(N2N=C1)NCC3=CC=CC=C3)NCCCCCCN
# Procedure, shortened: as §1
# [4] = compound: CC(C)C[C@@H](C=O)NC(=O)[C@H](CC(C)C)NC(=O)[C@H](CC(C)C)NC(=O)OCc1ccccc1
# Procedure, shortened: as §1
# pinometostat = compound: CC(C)N(C[C@H]1O[C@@H](n2cnc3c(N)ncnc32)[C@H](O)[C@@H]1O)[C@H]1C[C@@H](CCc2nc3cc(C(C)(C)C)ccc3[nH]2)C1 [pinometostat]
# Procedure, shortened: as §1
# [5] = compound: CC1=C(C(CC(=O)N1)C2=CC=C(C=C2)C(F)(F)F)C(=O)NC3=C(C=C4C(=C3)C=NN4)F
# Procedure, shortened: as §1
# [6] = compound: CC1=C(C2=C(C=C1)C(=O)C3=CC=CC=C3N2CCCN)C
# Procedure, shortened: as §1
# [7] = compound: CC1=C(C=C(C=C1)NC(=O)C2=CC(=CC=C2)C(C)(C)C#N)NC3=CC4=C(C=C3)N=CN(C4=O)C
# Procedure, shortened: as §1
# [8] = compound: CC1=C(C=C(C=C1)NC(=O)C2=CC(=CC=C2)N(C)C)NC(=O)C3=CC=C(C=C3)O
# Procedure, shortened: as §1
# [9] = compound: CC1=CC=C(C=C1)SC2=C3C=C(SC3=CN=C2)C(=O)N
# Procedure, shortened: as §1
# [10] = compound: CC1=NC(=CC=C1)C2=C(N=C(N2)C(C)(C)C)C3=CC4=NC=CN=C4C=C3
# Procedure, shortened: as §1
# Nexturastat A = compound: CCCCN(Cc1ccc(C(=O)NO)cc1)C(=O)Nc1ccccc1 [Nexturastat A]
# Procedure, shortened: as §1
# vemurafenib = compound: CCCS(=O)(=O)Nc1ccc(F)c(C(=O)c2c[nH]c3ncc(-c4ccc(Cl)cc4)cc23)c1F [vemurafenib]
# Procedure, shortened: as §1
# [11] = compound: CCCS(=O)(=O)Nc1ccc(F)c(C(=O)c2c[nH]c3ncc(Cl)cc23)c1F
# Procedure, shortened: as §1
# [12] = compound: CCCc1cc(C)[nH]c(=O)c1CNC(=O)c1cc(-c2ccnc(N3CCN(C)CC3)c2)cc2c1cnn2C(C)C
# Procedure, shortened: as §1
# givinostat = compound: CCN(CC)Cc1ccc2cc(COC(=O)Nc3ccc(C(=O)NO)cc3)ccc2c1 [givinostat]
# Procedure, shortened: as §1
# barasertib = compound: CCN(CCCOc1ccc2c(Nc3cc(CC(=O)Nc4cccc(F)c4)[nH]n3)ncnc2c1)CCOP(=O)(O)O [barasertib]
# Procedure, shortened: as §1
# UniProt Q96D46, sequence (Q96D46 whole entry, looked up): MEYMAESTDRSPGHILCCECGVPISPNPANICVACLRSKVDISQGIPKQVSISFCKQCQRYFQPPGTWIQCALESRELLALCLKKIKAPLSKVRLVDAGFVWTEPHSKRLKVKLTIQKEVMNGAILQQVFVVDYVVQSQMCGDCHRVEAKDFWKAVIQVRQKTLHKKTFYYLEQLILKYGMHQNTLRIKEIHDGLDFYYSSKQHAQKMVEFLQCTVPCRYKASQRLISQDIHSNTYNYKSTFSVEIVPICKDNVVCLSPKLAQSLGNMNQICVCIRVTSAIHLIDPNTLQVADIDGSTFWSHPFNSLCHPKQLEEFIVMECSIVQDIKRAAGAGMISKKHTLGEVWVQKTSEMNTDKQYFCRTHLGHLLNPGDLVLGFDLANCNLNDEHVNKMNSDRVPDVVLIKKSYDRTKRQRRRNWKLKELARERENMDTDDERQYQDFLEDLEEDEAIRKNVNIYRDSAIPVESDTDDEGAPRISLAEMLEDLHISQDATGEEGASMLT
# UniProt P51948, sequence (P51948 whole entry, looked up): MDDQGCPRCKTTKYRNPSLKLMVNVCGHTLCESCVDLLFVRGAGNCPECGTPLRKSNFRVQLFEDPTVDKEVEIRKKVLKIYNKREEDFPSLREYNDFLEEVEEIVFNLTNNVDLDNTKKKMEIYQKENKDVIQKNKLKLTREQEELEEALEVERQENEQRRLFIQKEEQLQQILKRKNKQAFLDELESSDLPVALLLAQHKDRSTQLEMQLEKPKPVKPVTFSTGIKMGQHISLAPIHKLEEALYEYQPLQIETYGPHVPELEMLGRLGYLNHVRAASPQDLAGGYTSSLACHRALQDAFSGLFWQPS
# UniProt Q330K2, sequence (Q330K2 whole entry, looked up): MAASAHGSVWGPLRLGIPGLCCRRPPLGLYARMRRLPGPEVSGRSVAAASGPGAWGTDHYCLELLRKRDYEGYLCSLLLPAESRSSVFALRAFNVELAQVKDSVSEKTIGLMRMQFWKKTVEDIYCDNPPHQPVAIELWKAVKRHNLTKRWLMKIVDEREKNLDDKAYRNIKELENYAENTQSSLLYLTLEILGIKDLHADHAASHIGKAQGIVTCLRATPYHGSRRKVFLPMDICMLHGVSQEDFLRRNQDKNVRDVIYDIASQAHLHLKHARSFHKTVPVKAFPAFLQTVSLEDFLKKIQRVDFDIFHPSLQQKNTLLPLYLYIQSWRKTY
# UniProt Q9H000, sequence (Q9H000 whole entry, looked up): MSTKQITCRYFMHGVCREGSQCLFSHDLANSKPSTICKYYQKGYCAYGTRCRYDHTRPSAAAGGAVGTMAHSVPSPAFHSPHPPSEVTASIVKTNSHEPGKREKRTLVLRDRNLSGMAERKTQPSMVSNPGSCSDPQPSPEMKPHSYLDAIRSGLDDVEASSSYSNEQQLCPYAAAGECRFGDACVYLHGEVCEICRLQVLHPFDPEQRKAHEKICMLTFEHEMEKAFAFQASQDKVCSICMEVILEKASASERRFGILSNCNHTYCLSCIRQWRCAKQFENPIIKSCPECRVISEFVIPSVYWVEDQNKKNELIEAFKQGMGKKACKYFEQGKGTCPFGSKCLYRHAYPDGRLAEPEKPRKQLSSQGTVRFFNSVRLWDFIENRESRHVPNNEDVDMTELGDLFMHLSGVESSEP
# UniProt Q9UBD5, sequence (Q9UBD5 whole entry, looked up): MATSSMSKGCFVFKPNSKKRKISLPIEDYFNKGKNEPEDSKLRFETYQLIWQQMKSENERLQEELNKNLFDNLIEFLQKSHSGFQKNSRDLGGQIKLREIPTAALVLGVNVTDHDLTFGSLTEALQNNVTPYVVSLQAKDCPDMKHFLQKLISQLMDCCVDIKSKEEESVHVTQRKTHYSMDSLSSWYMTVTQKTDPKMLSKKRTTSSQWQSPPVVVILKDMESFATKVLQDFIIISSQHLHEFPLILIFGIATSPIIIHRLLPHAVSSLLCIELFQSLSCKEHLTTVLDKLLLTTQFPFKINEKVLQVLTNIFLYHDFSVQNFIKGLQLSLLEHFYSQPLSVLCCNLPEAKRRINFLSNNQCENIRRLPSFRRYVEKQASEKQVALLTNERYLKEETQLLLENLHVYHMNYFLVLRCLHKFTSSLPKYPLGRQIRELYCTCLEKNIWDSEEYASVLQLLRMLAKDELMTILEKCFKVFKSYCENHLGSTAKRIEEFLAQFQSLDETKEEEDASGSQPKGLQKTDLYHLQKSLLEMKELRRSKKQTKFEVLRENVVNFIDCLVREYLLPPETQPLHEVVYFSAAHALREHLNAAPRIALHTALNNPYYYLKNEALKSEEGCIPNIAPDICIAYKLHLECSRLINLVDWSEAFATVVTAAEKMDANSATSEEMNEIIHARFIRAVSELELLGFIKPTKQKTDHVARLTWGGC
# UniProt P55209, sequence (P55209 whole entry, looked up): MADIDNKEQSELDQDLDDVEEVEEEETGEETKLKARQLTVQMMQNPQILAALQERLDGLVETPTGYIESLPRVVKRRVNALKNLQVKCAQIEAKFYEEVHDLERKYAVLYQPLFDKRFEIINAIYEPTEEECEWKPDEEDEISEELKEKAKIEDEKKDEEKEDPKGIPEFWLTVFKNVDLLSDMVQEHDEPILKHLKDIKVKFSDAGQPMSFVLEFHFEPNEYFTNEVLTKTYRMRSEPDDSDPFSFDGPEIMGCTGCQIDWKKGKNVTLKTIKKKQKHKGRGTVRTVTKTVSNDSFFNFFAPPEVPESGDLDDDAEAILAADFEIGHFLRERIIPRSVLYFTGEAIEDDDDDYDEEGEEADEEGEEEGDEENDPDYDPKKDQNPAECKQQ
# UniProt Q9H081, sequence (Q9H081 whole entry, looked up): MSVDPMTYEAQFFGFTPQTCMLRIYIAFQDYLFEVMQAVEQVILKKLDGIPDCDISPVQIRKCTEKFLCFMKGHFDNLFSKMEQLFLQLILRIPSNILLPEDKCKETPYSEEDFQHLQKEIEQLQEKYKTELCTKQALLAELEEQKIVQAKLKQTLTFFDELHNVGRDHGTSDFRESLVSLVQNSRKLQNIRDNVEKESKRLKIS
# UniProt Q96PU5, sequence (Q96PU5 whole entry, looked up): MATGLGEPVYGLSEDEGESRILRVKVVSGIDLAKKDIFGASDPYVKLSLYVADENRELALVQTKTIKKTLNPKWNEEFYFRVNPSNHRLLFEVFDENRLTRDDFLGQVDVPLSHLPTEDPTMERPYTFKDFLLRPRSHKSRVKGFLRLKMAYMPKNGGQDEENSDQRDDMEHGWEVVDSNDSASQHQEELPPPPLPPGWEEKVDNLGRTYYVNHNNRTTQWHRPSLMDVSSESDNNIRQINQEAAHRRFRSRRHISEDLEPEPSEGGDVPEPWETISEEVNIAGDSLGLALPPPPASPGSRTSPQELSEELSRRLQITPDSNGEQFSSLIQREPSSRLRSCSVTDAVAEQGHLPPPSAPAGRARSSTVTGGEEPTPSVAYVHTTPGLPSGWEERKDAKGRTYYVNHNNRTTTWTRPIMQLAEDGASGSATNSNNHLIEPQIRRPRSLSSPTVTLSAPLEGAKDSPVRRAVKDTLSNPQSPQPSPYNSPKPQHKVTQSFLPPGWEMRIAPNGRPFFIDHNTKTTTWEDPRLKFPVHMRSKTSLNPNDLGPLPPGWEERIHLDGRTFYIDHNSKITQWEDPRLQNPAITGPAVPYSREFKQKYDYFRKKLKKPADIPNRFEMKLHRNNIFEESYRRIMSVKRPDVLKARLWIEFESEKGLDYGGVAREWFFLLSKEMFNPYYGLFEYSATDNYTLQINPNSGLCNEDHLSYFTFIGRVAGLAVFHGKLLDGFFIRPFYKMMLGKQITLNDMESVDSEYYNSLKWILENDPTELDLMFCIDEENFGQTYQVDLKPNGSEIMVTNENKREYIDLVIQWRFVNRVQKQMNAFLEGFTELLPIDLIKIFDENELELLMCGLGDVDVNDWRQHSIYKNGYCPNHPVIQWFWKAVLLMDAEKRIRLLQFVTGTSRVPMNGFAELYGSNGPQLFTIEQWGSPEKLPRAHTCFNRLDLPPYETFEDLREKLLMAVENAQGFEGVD
# UniProt Q9NRP0, sequence (Q9NRP0 whole entry, looked up): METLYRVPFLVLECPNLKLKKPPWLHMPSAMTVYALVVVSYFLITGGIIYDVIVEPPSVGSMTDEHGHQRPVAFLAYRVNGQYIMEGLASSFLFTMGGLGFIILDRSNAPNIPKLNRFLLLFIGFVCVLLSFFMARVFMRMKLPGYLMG
# UniProt Q9BRP4, sequence (Q9BRP4 whole entry, looked up): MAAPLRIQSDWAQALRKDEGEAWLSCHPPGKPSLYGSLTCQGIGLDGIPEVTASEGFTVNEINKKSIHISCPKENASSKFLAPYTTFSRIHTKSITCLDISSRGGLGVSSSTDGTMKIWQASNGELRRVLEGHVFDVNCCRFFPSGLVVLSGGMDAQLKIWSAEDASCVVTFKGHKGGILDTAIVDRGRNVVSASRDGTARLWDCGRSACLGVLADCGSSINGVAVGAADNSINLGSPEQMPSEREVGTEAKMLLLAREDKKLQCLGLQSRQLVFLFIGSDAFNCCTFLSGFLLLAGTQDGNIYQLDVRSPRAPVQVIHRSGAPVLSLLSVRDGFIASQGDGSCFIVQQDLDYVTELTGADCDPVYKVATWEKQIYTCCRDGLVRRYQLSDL
# UniProt Q96MF7, sequence (Q96MF7 whole entry, looked up): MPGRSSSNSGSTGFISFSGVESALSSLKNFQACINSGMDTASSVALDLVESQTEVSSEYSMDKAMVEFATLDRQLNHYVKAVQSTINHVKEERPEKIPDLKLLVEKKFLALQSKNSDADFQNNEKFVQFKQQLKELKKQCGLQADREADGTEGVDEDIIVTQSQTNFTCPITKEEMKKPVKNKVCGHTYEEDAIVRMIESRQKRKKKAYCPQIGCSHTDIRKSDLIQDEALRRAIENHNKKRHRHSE
Target,log2 fold change (IRAK-1-4 Inhibitor I),log2 fold change (ibrutinib),log2 fold change [1],log2 fold change (ralimetinib),log2 fold change [2],log2 fold change [3],log2 fold change [4],log2 fold change (pinometostat),log2 fold change [5],log2 fold change [6],log2 fold change [7],log2 fold change [8],log2 fold change [9],log2 fold change [10],log2 fold change (Nexturastat A),log2 fold change (vemurafenib),log2 fold change [11],log2 fold change [12],log2 fold change (givinostat),log2 fold change (barasertib)
MNAT1 (UniProt P51948),0.025,0.03,-0.221 (active),-0.044,0.024,0.062,-0.028,0.022,-0.016,-0.027,0.004,-0.006,0.001,0.001,0.043,-0.006,0.039,-0.037,0.069,-0.003
NMD3 (UniProt Q96D46),0.001,-0.046,0.017,-0.049,-0.104,-0.069,-0.141,-0.026,-0.064,-0.392 (active),0.03,-0.061,-0.009,0.067,-0.079,0.077,0.03,-0.004,-0.024,0.015
NSMCE2 (UniProt Q96MF7),-0.023,-0.171,-0.107,0.176,0.051,0.122,-0.083,-0.001,-0.056,-0.122,0.019,-0.052,0.006,0.056,0.064,-0.007,0.021,0.018,-0.076,0.078
NAP1L1 (UniProt P55209),0.04,-0.041,-0.012,-0.003,0.021,0.017,0.021,-0.029,0.105,0.004,0.042,0.005,-0.002,0.035,-0.003,0.04,0.011,0.028,-0.08,0.061
MRPS31 (UniProt Q92665),-0.057,0.014,-0.073,-0.005,-0.032,-0.086,0.057,0.034,0.026,-0.14,-0.015,-0.012,-0.041,-0.017,0.111,-0.041,0.054,-0.012,0.009,-0.007
MKRN2 (UniProt Q9H000),-0.063,0.026,-0.137,0.034,0.017,0.032,0.089,0.094,-0.017,-0.064,0.147,0.059,-0.002,0.086,0.091,0.095,0.035,-0.045,0.083,-0.098
ORC3 isoform 2 (UniProt Q9UBD5),-0.113,-0.015,-0.132,-0.059,-0.383,-0.338,-0.013,0.012,0.045,-0.049,-0.027,-0.056,0.146,0.075,-0.124,0.012,0.143,0.044,0.145,0.178
NEU1 (UniProt Q99519),-0.136,-0.069,-0.175,0.05,0.018,-0.379 (active),0.166,-0.021,0.049,-0.131,0.031,-0.048,0.029,0.118,0.068,-0.002,-0.008,0.057,0.036,0.059
OSTC (UniProt Q9NRP0),-0.002,-0.013,-0.022,0.004,-0.055,-0.377 (active),-0.046,-0.023,-0.031,0.119,0.001,0.001,0.047,0.058,-0.114,-0.115,0.068,-0.058,0.076,0.061
NDUFAF6 (UniProt Q330K2),0.129,-0.044,-0.107,0.039,-0.214,-0.235,0.083,-0.132,0.091,-0.109,0.055,0.068,0.169,0.024,-0.052,-0.055,0.035,-0.088,-0.063,-0.01
NEDD4L (UniProt Q96PU5),0.026,-0.002,-0.014,-0.293 (active),-0.01,-0.107,-0.059,0.027,-0.017,-0.084,0.015,-0.138,-0.046,0.01,-0.059,0.049,0.019,0.013,0.056,-0.021
PAAF1 (UniProt Q9BRP4),0.037,-0.003,-0.029,0.001,0.007,0.037,-0.28 (active),-0.026,0.008,0.027,-0.026,-0.005,0.016,0.003,-0.035,-0.028,0.019,-0.038,0.023,0.021
MIS12 (UniProt Q9H081),0.024,0.026,-0.025,-0.004,-0.151,-0.087,0.06,0.006,0.019,-0.035,-0.008,-0.141,-0.004,0.044,0.056,0.074,-0.002,0.023,0.102,0.049
OXA1L (UniProt Q15070),0.05,0.011,0.03,-0.037,0.006,-0.209,-0.004,0,0.016,-0.018,-0.013,0.01,0.02,0.01,-0.021,0.022,-0.013,-0.049,0.003,-0.012
OGFR (UniProt Q9NZT2),-0.023,0.001,-0.235,-0.014,0.109,-0.028,-0.008,0.149,0.036,0.044,-0.023,0.018,-0.022,0.035,0.057,0.075,0.002,0.01,-0.02,0.125
MRPS35 (UniProt P82673),-0.035,0.004,-0.082,-0.035,-0.047,-0.024,0.083,0.078,0.006,-0.186,-0.016,-0.013,-0.04,-0.007,0.167,-0.063,-0.022,0.149,0.017,-0.034
